Measured values: PubChem BioAssay (NCATS)
Inconclusive results are not listed. A number with no mark means an inactive call. Activity calls are given as the source filed them. The call rests on the fitted dose curve; in most records, active means well fitted inhibition curve with a large enough effect; inconclusive means small, poorly fitted or top-dose-only effect; inactive means flat fitted curve, though single readings scatter.

What follows are compounds tested against Phospholipid hydroperoxide glutathione peroxidase GPX4 (Homo sapiens) (UniProt P36969) (assay: Primary qHTS Assay for Inhibitors of Recombinant Selenoprotein Glutathione Peroxidase 4 (GPX4) (AID 1845192; further: nearly all actives have a fitted effect of over 65% in size)). Conditions: recombinant GPX4, GR-coupled NADPH fluorescence, 15 min; series mostly up to 50 µM; activity change, negative = inhibition: at the top concentration.
Sequence of Phospholipid hydroperoxide glutathione peroxidase GPX4 (Homo sapiens) (P36969 whole entry, looked up): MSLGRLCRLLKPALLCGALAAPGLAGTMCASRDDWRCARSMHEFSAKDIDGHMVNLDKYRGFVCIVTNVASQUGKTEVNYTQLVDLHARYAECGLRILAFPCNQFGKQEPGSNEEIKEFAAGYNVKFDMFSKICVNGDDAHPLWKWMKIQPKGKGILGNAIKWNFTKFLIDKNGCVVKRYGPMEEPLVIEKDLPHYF
Excerpt: Assay Provider: Elias S.J. Arner MD PhD.
Department of Medical Biochemistry and Biophysics
Karolinska Institutet, Solna, Stockholm, Sweden
Selenoprotein glutathione peroxidases (GPX), like the ubiquitously expressed GPX1 and the ferroptosis modulator GPX4, enact their antioxidant activities by reducing hydroperoxides using glutathione. […] GPX1 and GPX4 inhibitors have thus shown promise as anti-cancer agents. Existing inhibitors are often promiscuous, or modulate GPX activity only indirectly, so novel direct inhibitors identified through screening against GPX1 and GPX4 could be valuable. Here, we developed optimized glutathione reductase (GR)-coupled GPX assays for the biochemical high-throughput screen (HTS) of almost 12,000 compounds with known mechanisms of action. Initial hits were triaged using a GR counter-screen, assessed for isoform specificity using a separate GPX2 assay, and were assessed for general selenocysteine-targeting activity using a thioredoxin reductase (TXNRD1) assay. With this suite of assays, we identified novel GPX1/GPX2- and GPX4-specific inhibitors and can here present a validated pipeline for future discovery research for selenoprotein-targeting agents.
SEQUENCE No. (e.g., 1, 2, 3, etc.); […] (e.g., Cells, Incubation, Reagent, etc.); VALUE; DESCRIPTION.
1; Reagent 1; 3 uL; 333.33 nM GPx4 enzyme or no enzyme control in 1536-well, black, solid Greiner assay plate.
2; Compound; 25 nL; Kalypsis pin tool (Wako USA) equipped with a 1536-well pin head.
3; Incubation; 30 min; room temperature.
4; Reagent 2; 1 uL; 500 nM GR, 5 mM GSH, 2.5 mM NADPH solution
5; Reagent 3; 1 uL; 2.5 mM CHP in 50% EtOH.
6; Detection; Fluorescence; ViewLux microplate reader, excitation 340 nm and emission 450 nm.
7; Incubation; 15 min; room temperature.
8; Detection; Fluorescence; ViewLux microplate reader, excitation 340 nm and emission 450 nm.
NOTES (numbers refer to Sequence numbers above)
1. 3 µL of 333.33 nM GPX4 and 0.016% BSA in assay buffer (50 mM Tris-HCl, 2 mM EDTA (pH 7.5), 150 mM NaCl) was added to columns 3-48 of 1536-well plates using a BioRAPTR Flying Reagent Dispenser (Let's Go Robotics (LGR), Carlsbad, CA). A no-enzyme control (0.01% BSA in TES assay buffer) was added to columns 1-2.
2. 25 nL, library and DMSO controls were added to each well with a pin tool (Kalypsys).
3. The assay plates were incubated for 30 minutes at room temperature.
4. 1 µL of master mix (500 nM glutathione reductase (GR), 5 mM reduced glutathione (GSH), 2.5 mM NADPH in assay buffer) was added.
5. 1 µL of cumene hydroperoxide (CHP) ([2.5 mM] in 50% EtOH) was then added within 5 minutes to initiate the reaction. Final concentrations were: 200 nM GPX4, 1 mM GSH, 0.5 mM CHP, 0.5 mM NADPH, 100 nM GR, 0.01% BSA.
6. Initial fluorescence readout (t=0) at 340/450 nm was measured using a ViewLux multimodal detector (PerkinElmer, Waltham, MA).
8. Endpoint fluorescence readout (t=15) at 340/450 nm was measured 15 min after room temperature incubation.
For `CCOC(=O)c1csc(Nc2ccc(Cl)cc2)n1`, the “activity change, negative = inhibition” value was -0.0701%. For `CNS(=O)(=O)c1ccccc1Nc1nc(Nc2ccc(N3CCN(C)CC3)cc2OC)ncc1Br`, the “activity change, negative = inhibition” value was -1.9%. For `Cc1ccnn1-c1ccc(C(=O)N2CCN(S(=O)(=O)c3ccc(Cl)c(C(F)(F)F)c3)CC2)cc1`, the “activity change, negative = inhibition” value was -11.2%. `c1ccc(-c2ccc(CNc3nc(-c4ccccn4)nnc3-c3ccccc3)cc2)cc1` was tested, and the “activity change, negative = inhibition” value was -17.5%. In the case of `C=C1C(=O)O[C@@H]2C[C@@]3(C)C[C@@H](O)C[C@H](C)C3=C[C@H]12`, the “activity change, negative = inhibition” value is reported as -14.1%. `CCN1CCN(Cc2ccc(NC(=O)c3ccc(C)c(Oc4ncnc5[nH]c(C)cc45)c3)cc2C(F)(F)F)CC1` was tested, and the “activity change, negative = inhibition” value was -4.55%. For `CN1CCN(C(=O)CN[C@@H]2C[C@H]2c2ccc(OCc3ccccc3)cc2)CC1`, the “activity change, negative = inhibition” value was -12.3%. `C/C=C/[C@@H]1C=C[C@@H]2C[C@H](C)CC[C@H]2[C@]1(C)/C(O)=C1/C(=O)[C@@H](CO)N(C)C1=O` was tested, and the “activity change, negative = inhibition” value was -5.44% [at 27.8 µM]. For `O=C(Nc1ccc(-c2ccnc(Nc3ccc(N4CCOCC4)cc3)n2)cc1)C1CCCN1` (stereo not given), the “activity change, negative = inhibition” value was -5.15%. For `CC1(NC(=O)c2ccc(C#Cc3cccc(F)c3)cn2)COC1`, the “activity change, negative = inhibition” value was -22%. For `CC(=O)OC(C)(C)/C=C/C(=O)[C@](C)(O)[C@H]1C(O)C[C@@]2(C)[C@@H]3CC=C4[C@@H](C=C(O[C@@H]5O[C@H](CO)[C@@H](O)[C@H](O)[C@H]5O)C(=O)C4(C)C)[C@]3(C)C(=O)C[C@]12C` (stereo not given in full), the “outcome” value was “inactive [at 15.3 µM]”. With `CC(=O)OC(C)(C)/C=C/C(=O)C(C)(O)C1C(O)CC2(C)C3CC=C(C(C)(C)C(=O)O)C(CC(=O)O)C3(C)C(=O)CC12C` (stereo not given) the “activity change, negative = inhibition” value was -8.48% [at 15.3 µM]. For `C=C1C(=O)OC2CC(C)C(CCC(C)=O)=CCC12` (stereo not given), the “outcome” value was “inactive”. `Nc1nc(NC2CC2)cc(-c2cccc(Cl)c2Cl)n1` was tested, and the “activity change, negative = inhibition” value was -24%. In the case of `CC(=O)O[C@@]12CO[C@@H]1C[C@H](O)[C@@]1(C)C(=O)[C@H](O)C3=C(C)[C@@H](OC(=O)[C@H](O)[C@@H](NC(=O)OC(C)(C)C)c4ccccc4)C[C@@](O)([C@@H](OC(=O)c4ccccc4)C12)C3(C)C` (stereo not given in full), the “activity change, negative = inhibition” value is reported as -7.38% [at 27.8 µM]. With `C=C1C(=O)O[C@@H]2C[C@H](C)[C@@H]3CC(=O)C(C)=C3C[C@H]12` the “activity change, negative = inhibition” value was -2.32%. In the case of `CC(C)=CCC[C@](C)(O[C@@H]1O[C@H](CO[C@@H]2OC[C@@H](O)[C@H](O)[C@H]2O)[C@@H](O)[C@H](O)[C@H]1O)[C@H]1CC[C@]2(C)[C@@H]1[C@H](O)C[C@@H]1[C@@]3(C)CC[C@H](O[C@@H]4O[C@H](CO)[C@@H](O)[C@H](O)[C@H]4O)C(C)(C)[C@@H]3CC[C@]12C`, the “activity change, negative = inhibition” value is reported as -9.29% [at 27.8 µM]. In the case of `COc1cc(/C=N\NC(=O)c2ccc3c(c2)OCO3)ccc1OCc1ccccc1`, the “activity change, negative = inhibition” value is reported as -2.03%. With `C=C1C(=O)O[C@H]2CC(=C)[C@H]3CC[C@@](C)(O)[C@@H]3CC12` (stereo not given in full) the “activity change, negative = inhibition” value was -5.32%. With `C=C1C(=O)O[C@@H]2/C=C(\C)CC/C=C(/C=O)[C@H](OC)[C@@H](OC(=O)C(C)C)[C@@H]12` the “activity change, negative = inhibition” value was -11.5% [at 27.8 µM]. In the case of `COc1cc(F)c(C(C)C)cc1-c1ccc(C(F)(F)F)cc1CN1C(=O)OC(c2cc(C(F)(F)F)cc(C(F)(F)F)c2)C1C` (stereo not given), the “activity change, negative = inhibition” value is reported as 9.63%. In the case of `CCn1c2ccccc2c2cc(Nc3ccnc(NCCCN4CCOCC4)n3)ccc21`, the “activity change, negative = inhibition” value is reported as -16.1%. In the case of `CC(C)(C)c1ccc(-c2nc3c(N4CCN(Cc5ccc6nccnc6c5)CC4)cccc3[nH]2)cc1`, the “activity change, negative = inhibition” value is reported as -13.4%. For `COc1ccc2c(c1)C(C(=O)N(Cc1ccc(N(C)C)cc1)c1ccc(C(C)C)cc1)CCC2` (stereo not given), the “activity change, negative = inhibition” value was -30.3%. With `Cn1nc(C(C)(C)C)cc1C(=O)N[C@@H](Cc1cccc(Cl)c1)C(=O)NCC#N` the “activity change, negative = inhibition” value was -7.55%. For `CC(C)(F)CC(NC(c1ccc(-c2ccc(S(C)(=O)=O)cc2)cc1)C(F)(F)F)C(=O)NC1(C#N)CC1` (stereo not given), the “activity change, negative = inhibition” value was -7.33%. `C=C(C)[C@@H]1CC[C@]2(C(=O)O)CC[C@]3(C(=O)O)[C@H](CCC4[C@@]5(C)CCC(=O)C(C)(C)C5CC[C@]43C)C12` (stereo not given in full) was tested, and the “activity change, negative = inhibition” value was -16.8% [at 27.8 µM]. With `C/C=C/CCC1Cc2cc(O)c(CCCC)c(O)c2C(=O)O1` (stereo not given) the “activity change, negative = inhibition” value was -2.57%. `CC(O)(C(=O)C1CC1(CO)COC1OC(CO)C(O)C(O)C1O)C1C(O)CC2C3CC=C4CC(O)CC(O)C4(C)C3C(O)CC21C` (stereo not given) was tested, and the “outcome” value was “inactive [at 15.3 µM]”. For `CCCCc1ccc(NS(=O)(=O)c2ccc(F)cc2)cc1`, the “activity change, negative = inhibition” value was -5.62%. In the case of `C[C@@H](NC(=O)c1ccc(C#Cc2cccc(F)c2)cn1)C(C)(C)O`, the “activity change, negative = inhibition” value is reported as -20.5%. In the case of `C=C1C(=O)O[C@H]2/C=C(/C)[C@@H](OC(C)=O)C/C=C(\C)C[C@@H](OC(=O)/C(=C/C)COC(=O)/C(=C/C)CO)[C@@H]12`, the “activity change, negative = inhibition” value is reported as -5.8% [at 27.8 µM]. With `CCC(CC)Nc1nc(C)c(-c2ccc(OC(F)(F)F)cc2OC)nc1OC` the “activity change, negative = inhibition” value was -19.9%. In the case of `CC[C@H](C)/C=C(C)/C=C/C1=CC2=C(Cl)C(=O)[C@](C)(O)[C@H](OC(C)=O)[C@H]2CO1`, the “activity change, negative = inhibition” value is reported as -32.1% [at 27.8 µM]. For `CCCCc1c(-c2ccc(OC)cc2)[nH]c2nccnc12`, the “activity change, negative = inhibition” value was 2.11%. For `CC1CCCC[C@H]2C(=O)C=C[C@H](O)[C@@H]2CC(=O)O1` (stereo not given in full), the “activity change, negative = inhibition” value was -3.18%. In the case of `COc1cc2c(cc1OC(C)C)[C@H](c1ccc(Cl)cc1)N(c1ccc(N(C)CC3CCC(N4CCN(C)C(=O)C4)CC3)cc1)C(=O)C2` (stereo not given in full), the “activity change, negative = inhibition” value is reported as -15.9%. `CC(=O)NC[C@H]1CN(c2ccc(N3CCSCC3)c(F)c2)C(=O)O1` was tested, and the “activity change, negative = inhibition” value was 1.14%. In the case of `COc1cccc(N2CCN(C3=Nc4c(F)cccc4[C@H](CC(=O)O)N3c3cc(C(F)(F)F)ccc3OC)CC2)c1`, the “activity change, negative = inhibition” value is reported as 4.68%. With `COc1ccc(CNCc2cccc3ccccc23)cc1` the “activity change, negative = inhibition” value was 3.18%.
